Article PMC7862700, “An all-to-all approach to the identification of sequence-specific readers for epigenetic DNA modifications on cytosine”

Columns and labels:
Test in all cases: DAPPL (digital affinity profiling via proximity ligation, sequencing); 10 mM Tris-HCl pH 7.5, 50 mM NaCl, 1 mM DTT, 4% glycerol, room temperature, 30 min; GST-TFs on glutathione beads, 16-mer random dsDNA library, 0.1% formaldehyde crosslink after washing; high values mean tight binding
FEV = target: T1, FEV (Homo sapiens, UniProt Q99581 1-238); conditions: protein: recombinant; tags: N-terminal GST; dsDNA, one strand shown
T1 sequence: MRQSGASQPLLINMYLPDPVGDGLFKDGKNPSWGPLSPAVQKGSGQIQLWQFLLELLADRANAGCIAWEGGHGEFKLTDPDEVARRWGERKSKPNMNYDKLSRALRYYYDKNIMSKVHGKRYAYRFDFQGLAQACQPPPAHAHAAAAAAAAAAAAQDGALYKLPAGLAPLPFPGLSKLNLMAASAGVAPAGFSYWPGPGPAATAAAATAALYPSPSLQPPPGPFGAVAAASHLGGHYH
How it was run: (§1)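 Yeast served to express human transcription factors as GST fusions, which were then captured on glutathione beads and labelled with DNA barcodes. Pooled with a tag-only sample, they were incubated with 200 nmole of a 16-mer random double-stranded DNA library for 30 min at room temperature in Tris/NaCl/DTT/glycerol buffer, washed, crosslinked with 0.1% formaldehyde, ligated by proximity, amplified by PCR and sequenced. Dividing each hexamer's read frequency for a factor by its frequency for the tag-only sample gives the binding signal.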

ETV5 = ETV5 (Homo sapiens, UniProt P41161 1-510); conditions: protein: recombinant; tags: N-terminal GST; dsDNA, one strand shown
ETV5, sequence (P41161 whole entry): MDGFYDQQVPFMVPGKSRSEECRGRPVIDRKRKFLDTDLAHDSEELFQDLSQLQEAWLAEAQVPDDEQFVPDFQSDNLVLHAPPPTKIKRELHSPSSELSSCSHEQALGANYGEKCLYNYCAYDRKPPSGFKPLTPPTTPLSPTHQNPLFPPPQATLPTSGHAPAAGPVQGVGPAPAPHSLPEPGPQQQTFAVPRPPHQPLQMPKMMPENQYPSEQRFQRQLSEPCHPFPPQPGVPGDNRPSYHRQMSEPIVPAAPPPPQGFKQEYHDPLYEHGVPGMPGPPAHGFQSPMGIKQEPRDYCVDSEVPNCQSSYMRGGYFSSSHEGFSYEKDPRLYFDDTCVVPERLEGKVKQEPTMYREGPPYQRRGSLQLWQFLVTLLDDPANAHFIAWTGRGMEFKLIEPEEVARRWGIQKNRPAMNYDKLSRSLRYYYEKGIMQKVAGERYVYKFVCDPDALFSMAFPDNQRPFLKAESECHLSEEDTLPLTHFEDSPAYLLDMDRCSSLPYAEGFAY
How it was run: as §1

HSF1 = HSF1 (Homo sapiens, UniProt Q00613 1-529); conditions: protein: recombinant; tags: N-terminal GST; chain copies: 3; dsDNA, one strand shown
HSF1, sequence (Q00613 whole entry): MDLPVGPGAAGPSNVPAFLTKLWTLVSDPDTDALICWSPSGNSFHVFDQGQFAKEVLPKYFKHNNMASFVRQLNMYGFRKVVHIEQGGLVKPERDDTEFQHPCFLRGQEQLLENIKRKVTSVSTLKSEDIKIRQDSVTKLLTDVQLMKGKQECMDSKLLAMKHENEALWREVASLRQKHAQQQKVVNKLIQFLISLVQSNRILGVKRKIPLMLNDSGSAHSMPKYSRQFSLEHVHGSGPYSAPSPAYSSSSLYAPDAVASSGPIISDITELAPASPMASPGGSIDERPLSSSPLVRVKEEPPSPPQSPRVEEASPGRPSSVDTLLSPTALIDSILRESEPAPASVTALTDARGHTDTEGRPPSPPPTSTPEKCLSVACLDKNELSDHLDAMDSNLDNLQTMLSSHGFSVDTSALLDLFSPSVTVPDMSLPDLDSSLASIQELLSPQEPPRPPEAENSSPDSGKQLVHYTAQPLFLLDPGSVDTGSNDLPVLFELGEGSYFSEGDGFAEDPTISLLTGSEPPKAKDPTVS
How it was run: as §1

SPIC = target: T2, SPIC (Homo sapiens, UniProt Q8N5J4 1-248); conditions: protein: recombinant; tags: N-terminal GST; dsDNA, one strand shown
T2 sequence: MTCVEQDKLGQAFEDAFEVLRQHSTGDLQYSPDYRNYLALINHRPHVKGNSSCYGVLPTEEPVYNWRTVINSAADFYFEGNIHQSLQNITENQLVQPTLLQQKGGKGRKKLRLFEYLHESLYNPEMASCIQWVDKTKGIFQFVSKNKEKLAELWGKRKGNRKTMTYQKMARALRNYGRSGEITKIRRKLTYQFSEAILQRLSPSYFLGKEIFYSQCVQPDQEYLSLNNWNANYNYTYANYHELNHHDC
How it was run: as §1

ELF4 = ELF4 (Homo sapiens, UniProt Q99607 1-663); conditions: protein: recombinant; tags: N-terminal GST; dsDNA, one strand shown
ELF4, sequence (Q99607 whole entry): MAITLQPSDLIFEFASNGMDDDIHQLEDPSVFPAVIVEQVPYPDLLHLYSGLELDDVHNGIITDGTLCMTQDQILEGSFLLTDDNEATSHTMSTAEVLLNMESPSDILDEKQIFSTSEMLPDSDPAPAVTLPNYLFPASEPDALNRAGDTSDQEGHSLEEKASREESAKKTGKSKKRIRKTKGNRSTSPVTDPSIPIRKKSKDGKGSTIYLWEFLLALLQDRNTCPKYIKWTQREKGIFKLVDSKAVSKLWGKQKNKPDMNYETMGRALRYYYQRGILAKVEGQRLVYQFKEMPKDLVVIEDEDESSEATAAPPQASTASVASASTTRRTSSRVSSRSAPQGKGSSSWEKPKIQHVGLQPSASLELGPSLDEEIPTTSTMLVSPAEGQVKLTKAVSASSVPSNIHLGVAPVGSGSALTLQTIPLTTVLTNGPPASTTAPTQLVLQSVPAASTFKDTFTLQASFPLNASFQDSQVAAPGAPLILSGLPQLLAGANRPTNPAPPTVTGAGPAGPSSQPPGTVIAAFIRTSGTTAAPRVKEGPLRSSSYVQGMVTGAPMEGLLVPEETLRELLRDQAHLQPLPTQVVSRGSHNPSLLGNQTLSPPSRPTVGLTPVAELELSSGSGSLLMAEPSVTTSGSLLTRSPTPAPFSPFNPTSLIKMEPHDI
How it was run: as §1

ELK4 = target: T3, ELK4 (Homo sapiens, UniProt P28324-2 1-405); conditions: protein: recombinant; tags: N-terminal GST; dsDNA, one strand shown
T3 sequence: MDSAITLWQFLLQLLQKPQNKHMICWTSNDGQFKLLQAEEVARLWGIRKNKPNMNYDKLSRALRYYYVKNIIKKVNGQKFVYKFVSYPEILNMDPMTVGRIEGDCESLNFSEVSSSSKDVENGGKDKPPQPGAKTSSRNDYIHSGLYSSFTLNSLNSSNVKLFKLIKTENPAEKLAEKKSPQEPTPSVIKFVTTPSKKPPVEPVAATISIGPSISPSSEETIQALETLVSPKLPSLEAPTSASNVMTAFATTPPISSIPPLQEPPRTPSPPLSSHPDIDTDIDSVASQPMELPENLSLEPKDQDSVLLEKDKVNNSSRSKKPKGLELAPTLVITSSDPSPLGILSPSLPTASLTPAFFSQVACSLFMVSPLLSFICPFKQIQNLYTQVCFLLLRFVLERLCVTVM
How it was run: as §1

ETV2 = target: T4, ETV2 (Homo sapiens, UniProt O00321 1-342); conditions: protein: recombinant; tags: N-terminal GST; dsDNA, one strand shown
T4 sequence: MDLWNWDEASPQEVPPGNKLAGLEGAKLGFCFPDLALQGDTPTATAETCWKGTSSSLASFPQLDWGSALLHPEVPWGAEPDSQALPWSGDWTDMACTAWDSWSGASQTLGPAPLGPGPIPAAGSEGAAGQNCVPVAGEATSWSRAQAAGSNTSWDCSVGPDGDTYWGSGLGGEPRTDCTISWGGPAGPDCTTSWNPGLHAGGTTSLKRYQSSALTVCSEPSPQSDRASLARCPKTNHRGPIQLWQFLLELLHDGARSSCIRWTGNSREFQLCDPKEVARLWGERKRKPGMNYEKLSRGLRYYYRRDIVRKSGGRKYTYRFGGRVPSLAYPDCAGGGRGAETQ
How it was run: as §1

ELF3 = target: T5, ELF3 (Homo sapiens, UniProt P78545 1-371); conditions: protein: recombinant; tags: N-terminal GST; dsDNA, one strand shown
T5 sequence: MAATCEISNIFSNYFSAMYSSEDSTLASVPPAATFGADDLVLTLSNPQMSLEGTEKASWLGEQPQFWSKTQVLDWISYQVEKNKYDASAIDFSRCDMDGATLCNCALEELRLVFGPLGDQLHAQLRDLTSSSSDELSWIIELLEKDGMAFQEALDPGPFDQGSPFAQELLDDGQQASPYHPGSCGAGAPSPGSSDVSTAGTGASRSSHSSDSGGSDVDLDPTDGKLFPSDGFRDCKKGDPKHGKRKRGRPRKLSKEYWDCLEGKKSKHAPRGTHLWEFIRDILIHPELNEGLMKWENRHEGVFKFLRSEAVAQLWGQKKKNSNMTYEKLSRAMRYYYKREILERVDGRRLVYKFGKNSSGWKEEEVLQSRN
How it was run: as §1

CRX = CRX (Homo sapiens, UniProt O43186 1-299); conditions: protein: recombinant; tags: N-terminal GST; dsDNA, one strand shown
CRX, sequence (O43186 whole entry): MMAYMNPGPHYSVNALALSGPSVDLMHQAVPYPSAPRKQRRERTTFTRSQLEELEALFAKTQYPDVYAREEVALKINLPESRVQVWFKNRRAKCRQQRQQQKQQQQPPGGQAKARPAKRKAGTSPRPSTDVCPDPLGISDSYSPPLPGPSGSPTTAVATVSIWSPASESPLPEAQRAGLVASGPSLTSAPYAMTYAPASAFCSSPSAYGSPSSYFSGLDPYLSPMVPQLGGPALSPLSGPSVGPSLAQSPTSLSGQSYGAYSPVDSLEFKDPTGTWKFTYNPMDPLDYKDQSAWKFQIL
How it was run: as §1

ETV1 = ETV1 (Homo sapiens, UniProt P50549 1-477); conditions: protein: recombinant; tags: N-terminal GST; dsDNA, one strand shown
ETV1, sequence (P50549 whole entry): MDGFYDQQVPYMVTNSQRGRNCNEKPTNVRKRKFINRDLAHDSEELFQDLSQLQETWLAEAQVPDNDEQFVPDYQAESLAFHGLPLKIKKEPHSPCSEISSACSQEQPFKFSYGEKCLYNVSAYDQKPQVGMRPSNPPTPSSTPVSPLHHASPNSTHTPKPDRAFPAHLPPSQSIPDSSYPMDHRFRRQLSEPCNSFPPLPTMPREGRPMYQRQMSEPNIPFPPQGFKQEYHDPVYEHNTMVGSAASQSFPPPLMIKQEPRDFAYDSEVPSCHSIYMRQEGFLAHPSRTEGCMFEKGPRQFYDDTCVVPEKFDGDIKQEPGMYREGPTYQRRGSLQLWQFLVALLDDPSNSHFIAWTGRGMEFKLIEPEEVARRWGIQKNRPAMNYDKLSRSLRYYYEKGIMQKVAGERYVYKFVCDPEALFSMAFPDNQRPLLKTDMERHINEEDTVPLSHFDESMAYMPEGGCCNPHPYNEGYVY
How it was run: as §1

| Sequence | binding signal (FEV) | binding signal (ETV5) | binding signal (HSF1) | binding signal (SPIC) | binding signal (ELF4) | binding signal (ELK4) | binding signal (ETV2) | binding signal (ELF3) | binding signal (CRX) | binding signal (ETV1) |
| --- | --- | --- | --- | --- | --- | --- | --- | --- | --- | --- |
| ATTAAC | 1.27 fold enrichment (6-mer frequency, TF over GST control) | 1.27 fold enrichment (6-mer frequency, TF over GST control) | 2.07 fold enrichment (6-mer frequency, TF over GST control) | 1.3 fold enrichment (6-mer frequency, TF over GST control) | 1.3 fold enrichment (6-mer frequency, TF over GST control) | 1.25 fold enrichment (6-mer frequency, TF over GST control) | 1.21 fold enrichment (6-mer frequency, TF over GST control) | 1.29 fold enrichment (6-mer frequency, TF over GST control) | 3.36 fold enrichment (6-mer frequency, TF over GST control) | 1.27 fold enrichment (6-mer frequency, TF over GST control) |
| CTCGAA | 1.17 fold enrichment (6-mer frequency, TF over GST control) | 1.2 fold enrichment (6-mer frequency, TF over GST control) | 4.2 fold enrichment (6-mer frequency, TF over GST control) | 1.15 fold enrichment (6-mer frequency, TF over GST control) | 1.2 fold enrichment (6-mer frequency, TF over GST control) | 1.34 fold enrichment (6-mer frequency, TF over GST control) | 1.16 fold enrichment (6-mer frequency, TF over GST control) | 1.11 fold enrichment (6-mer frequency, TF over GST control) | 1.9 fold enrichment (6-mer frequency, TF over GST control) | 1.1 fold enrichment (6-mer frequency, TF over GST control) |
| GCTCGA | 1.25 fold enrichment (6-mer frequency, TF over GST control) | 1.22 fold enrichment (6-mer frequency, TF over GST control) | 1.74 fold enrichment (6-mer frequency, TF over GST control) | 1.31 fold enrichment (6-mer frequency, TF over GST control) | 1.25 fold enrichment (6-mer frequency, TF over GST control) | 1.29 fold enrichment (6-mer frequency, TF over GST control) | 1.07 fold enrichment (6-mer frequency, TF over GST control) | 1.24 fold enrichment (6-mer frequency, TF over GST control) | 1.17 fold enrichment (6-mer frequency, TF over GST control) | 1.07 fold enrichment (6-mer frequency, TF over GST control) |
| AGCATT | 1.11 fold enrichment (6-mer frequency, TF over GST control) | 1.03 fold enrichment (6-mer frequency, TF over GST control) | 1.2 fold enrichment (6-mer frequency, TF over GST control) | 1.03 fold enrichment (6-mer frequency, TF over GST control) | 1.11 fold enrichment (6-mer frequency, TF over GST control) | 1.08 fold enrichment (6-mer frequency, TF over GST control) | 1.06 fold enrichment (6-mer frequency, TF over GST control) | 1.22 fold enrichment (6-mer frequency, TF over GST control) | 1.32 fold enrichment (6-mer frequency, TF over GST control) | 1.13 fold enrichment (6-mer frequency, TF over GST control) |
| CCTCTC | 1.36 fold enrichment (6-mer frequency, TF over GST control) | 1.34 fold enrichment (6-mer frequency, TF over GST control) | 1.23 fold enrichment (6-mer frequency, TF over GST control) | 1.46 fold enrichment (6-mer frequency, TF over GST control) | 1.48 fold enrichment (6-mer frequency, TF over GST control) | 1.36 fold enrichment (6-mer frequency, TF over GST control) | 1.44 fold enrichment (6-mer frequency, TF over GST control) | 1.5 fold enrichment (6-mer frequency, TF over GST control) | 1.16 fold enrichment (6-mer frequency, TF over GST control) | 1.42 fold enrichment (6-mer frequency, TF over GST control) |
| CCTCTG | 1.48 fold enrichment (6-mer frequency, TF over GST control) | 1.56 fold enrichment (6-mer frequency, TF over GST control) | 1.39 fold enrichment (6-mer frequency, TF over GST control) | 1.44 fold enrichment (6-mer frequency, TF over GST control) | 1.66 fold enrichment (6-mer frequency, TF over GST control) | 1.9 fold enrichment (6-mer frequency, TF over GST control) | 1.5 fold enrichment (6-mer frequency, TF over GST control) | 1.73 fold enrichment (6-mer frequency, TF over GST control) | 1.36 fold enrichment (6-mer frequency, TF over GST control) | 1.67 fold enrichment (6-mer frequency, TF over GST control) |
| TTTTTT | 1.17 fold enrichment (6-mer frequency, TF over GST control) | 1.23 fold enrichment (6-mer frequency, TF over GST control) | 1.23 fold enrichment (6-mer frequency, TF over GST control) | 1.3 fold enrichment (6-mer frequency, TF over GST control) | 1.19 fold enrichment (6-mer frequency, TF over GST control) | 1.17 fold enrichment (6-mer frequency, TF over GST control) | 1.4 fold enrichment (6-mer frequency, TF over GST control) | 1.33 fold enrichment (6-mer frequency, TF over GST control) | 1.24 fold enrichment (6-mer frequency, TF over GST control) | 1.36 fold enrichment (6-mer frequency, TF over GST control) |
| TGTTTG | 1.21 fold enrichment (6-mer frequency, TF over GST control) | 1.23 fold enrichment (6-mer frequency, TF over GST control) | 1.06 fold enrichment (6-mer frequency, TF over GST control) | 1.29 fold enrichment (6-mer frequency, TF over GST control) | 1.36 fold enrichment (6-mer frequency, TF over GST control) | 1.38 fold enrichment (6-mer frequency, TF over GST control) | 1.14 fold enrichment (6-mer frequency, TF over GST control) | 1.46 fold enrichment (6-mer frequency, TF over GST control) | 1.08 fold enrichment (6-mer frequency, TF over GST control) | 1.38 fold enrichment (6-mer frequency, TF over GST control) |
